# Reference: PMC7819943, “Rice protein-binding microarrays: a tool to detect cis-acting elements near promoter regions in rice”
# The full ranking holds about 68,000 sequences; the median of “fluorescence intensity (a.u.)” is about 9,100, and the highest 2% start at about 16,000. The full list was thinned out, with the highest values kept by preference.
# Molecular target: OsWRKY34 (Oryza sativa, UniProt Q0JBA9 1-250)
# Experiment: protein-binding microarray (RPBM); PBS, 2% BSA, 51.3 ng/ul salmon testes DNA, 50 uM zinc acetate, 200 nM TF, 25 C, 1 h; high values mean tight binding
# Conditions: protein: recombinant; tags: N-terminal polyhistidine and DsRed monomer fusion (pET32a); label: CyDye5-dUTP incorporated in the synthesized complementary strand; 3' TTTTT single-stranded linker to array surface; dsDNA, one strand shown
# Method in brief: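 Binding signal here means per-feature fluorescence intensity in arbitrary units. The values were read on an Axon 4000B scanner after a custom Agilent array, double-stranded by primer extension with Cy5-dUTP, was incubated with 200 nM protein at 25 °C for 1 h in PBS with 2% BSA, salmon testes DNA and 50 µM zinc acetate, then washed. The proteins were transcription factors with an N-terminal polyhistidine tag and DsRed, expressed in E. coli BL21-CodonPlus and purified on Ni–NTA.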
# Chain of OsWRKY34 (Q0JBA9 entry or part of it): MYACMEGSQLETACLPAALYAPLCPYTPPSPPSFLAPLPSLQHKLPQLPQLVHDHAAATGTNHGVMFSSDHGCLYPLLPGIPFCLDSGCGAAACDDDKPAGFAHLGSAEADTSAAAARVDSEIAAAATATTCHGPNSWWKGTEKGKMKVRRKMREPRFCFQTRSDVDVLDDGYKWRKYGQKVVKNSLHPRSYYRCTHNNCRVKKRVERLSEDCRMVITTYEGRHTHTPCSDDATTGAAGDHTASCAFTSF
row,Sequence,binding signal
1,GGTGGTTCTTGCTTCACACAATCTGGCGCGCTTCAGAACACGGAGTCACCTAGTGCAG,13300 fluorescence intensity (a.u.)
2,TTTCCAACCTGATCGGGTGCTGCCTTTTCATTCTTCCCTCCGGAGTCACCTAGTGCAG,8430 fluorescence intensity (a.u.)
3,TCGGCGGCGAGGTGGTGGCGGTGGCGGTGGTGGGAGTAGTCGGAGTCACCTAGTGCAG,15200 fluorescence intensity (a.u.)
4,AATTCAAATTCATACTGTTCAAACAAAGTCATATAGAAAACGGAGTCACCTAGTGCAG,28600 fluorescence intensity (a.u.)
5,GATGATGATGATTTTGGTAGGAGATATGGATCGTGTTGGTCGGAGTCACCTAGTGCAG,11300 fluorescence intensity (a.u.)
6,AACTCTGGCACGATTTTTTTTATTGCAGTTTTCGTCGGATCGGAGTCACCTAGTGCAG,11400 fluorescence intensity (a.u.)
7,TATATATATATATATATATATATATATATGTGTGTGTGTGCGGAGTCACCTAGTGCAG,13700 fluorescence intensity (a.u.)
8,ATTTTCTACTCTTTTGGTCCCACTAGTCATAGACTCTTTTCGGAGTCACCTAGTGCAG,10800 fluorescence intensity (a.u.)
9,TATGCTTCATCTGTTCTTCTACATTGTTATCTACTATCTGCGGAGTCACCTAGTGCAG,10100 fluorescence intensity (a.u.)
10,TCAACCATAATCACTAGTGTCACAAACACCTTGAAATTCACGGAGTCACCTAGTGCAG,8120 fluorescence intensity (a.u.)
11,CTCTTTTCTTTCTTTTCTTTTCCTTTCTTTTTCCTTTCTTCGGAGTCACCTAGTGCAG,8540 fluorescence intensity (a.u.)
12,CGGTGTACTACTTTTATATATGCAAACCTTTATTGCCTGACGGAGTCACCTAGTGCAG,10300 fluorescence intensity (a.u.)
13,TCCGCCCTCTGACCGCGGCGCCAAAGCTCCTCCGCGCGCGCGGAGTCACCTAGTGCAG,8030 fluorescence intensity (a.u.)
14,TATATATATGTGTGTGTGTGTGTGTGTGTGTGTGTGTGTGCGGAGTCACCTAGTGCAG,10100 fluorescence intensity (a.u.)
15,CGGCGGAGGGAGGATCGGGGTGGGTGGCGCAGCGGCGACGCGGAGTCACCTAGTGCAG,11200 fluorescence intensity (a.u.)
16,TTCTCTTGCTTCCTTTTTGGTCATTTGAGATAGCTTTATCCGGAGTCACCTAGTGCAG,10300 fluorescence intensity (a.u.)
17,GCAACTTTTTTTCCAAATGTTTGGCATCTGGTGTGTCATCCGGAGTCACCTAGTGCAG,8040 fluorescence intensity (a.u.)
18,TACTATTTTTTCTCGTATTCATTATTTTGTGCATTATTTTCGGAGTCACCTAGTGCAG,17200 fluorescence intensity (a.u.)
19,CTCGCTAGCCCTCTGAACCTTGCAGTTTGTTGTTTGCACCCGGAGTCACCTAGTGCAG,13600 fluorescence intensity (a.u.)
20,ACTTATTTTAGTTTGACTTGATTTTTCATCAAATGTTTTTCGGAGTCACCTAGTGCAG,10400 fluorescence intensity (a.u.)
21,GTGCCTGTTTGCTTCAGTGATGCTGGTGGTGGTTGCCTAACGGAGTCACCTAGTGCAG,9460 fluorescence intensity (a.u.)

row,Sequence,binding signal
1,ACTGAGTATTATTATATCCTAACTAAGTTATCGTACATTCCGGAGTCACCTAGTGCAG,8060 fluorescence intensity (a.u.)
2,ACTTTTTTAAATATGTTTGACCGTTCGTTTTATTCAAAAACGGAGTCACCTAGTGCAG,8320 fluorescence intensity (a.u.)
3,GGAGTTTGGTTGGTTGGTGGTGTTCTTGACGGGGCATGGACGGAGTCACCTAGTGCAG,31200 fluorescence intensity (a.u.)
4,CGAACGGTTTAACATATTTAAAAAAGTCAACGGCGTCAAACGGAGTCACCTAGTGCAG,8310 fluorescence intensity (a.u.)
5,CTCCTCTTTGTGTGTAGACTGAAAAGGTGGAAAGTTTACCCGGAGTCACCTAGTGCAG,9750 fluorescence intensity (a.u.)
6,TGATCTGATCTGACAATTTGGGCGGGCTGTGTTTTATGAACGGAGTCACCTAGTGCAG,12900 fluorescence intensity (a.u.)
7,GGGCGGTTCTTCTTCTTCGTCTTCGTCTTGGCGCCGGTCGCGGAGTCACCTAGTGCAG,17200 fluorescence intensity (a.u.)
8,CTGTGTTTTCTATTTTTCTCTGTTTTACATCTATCTTCTTCGGAGTCACCTAGTGCAG,19100 fluorescence intensity (a.u.)
9,GTTTGATTTGGTGAGGCGGGCGGTGTGCGCGTGGTGGTCTCGGAGTCACCTAGTGCAG,8680 fluorescence intensity (a.u.)
10,ATATAGCTTGCTTGTTCGGTTGTTCCACTGTTCCGTGAGGCGGAGTCACCTAGTGCAG,8310 fluorescence intensity (a.u.)
11,AATTTTGTATATTCGTTTGCACGTTTTTAAAACTCCTAAACGGAGTCACCTAGTGCAG,65500 fluorescence intensity (a.u.)
12,GACGGTGGCCATTCTAATTCCTCTATTGCAGGGTCTAACTCGGAGTCACCTAGTGCAG,8310 fluorescence intensity (a.u.)
13,TCCGTATTTTAATGTATGACGCTGTTGACTTTCGACCTACCGGAGTCACCTAGTGCAG,13900 fluorescence intensity (a.u.)
14,TTAATGTATGACACTGTTGACTTTTTTTCCAACGTTTGACCGGAGTCACCTAGTGCAG,21900 fluorescence intensity (a.u.)
15,ATTTTTATACGGACTCTAAACTCTACTTTTAATTTTATTACGGAGTCACCTAGTGCAG,8490 fluorescence intensity (a.u.)
16,CAAGCCGGGCGGGAGCCGTGGCGGCGGCCGGGCGGGCGGGCGGAGTCACCTAGTGCAG,8260 fluorescence intensity (a.u.)
17,TTTACATATAATTTTCTTTAGGGTTTTATAGCTTTTTTAACGGAGTCACCTAGTGCAG,8600 fluorescence intensity (a.u.)
18,ATTATTGTTGTACAGTTCTTGCCTACAGTTCGGTTTTTCTCGGAGTCACCTAGTGCAG,19700 fluorescence intensity (a.u.)
19,GTACTACTCCAAATCGTGTTCCACATTTCTATTTTGCACACGGAGTCACCTAGTGCAG,10200 fluorescence intensity (a.u.)
20,ACTTGCCTTGTTTCTTGTTCTTGTTCATTTCGACCGTTGTCGGAGTCACCTAGTGCAG,17100 fluorescence intensity (a.u.)
21,ATATACATGTGATAGCTTCGTCTCAAGATACATTGTCCTACGGAGTCACCTAGTGCAG,9500 fluorescence intensity (a.u.)
